Screening results deposited in PubChem by SRMLSC.
Most compounds without a hit are left out; they make up all but 6.8% or so of the library.
NADH coupling – inhibition of NAD/NADH coupling enzymes, library profiling. actives 0.02% (n = 65,000). coupled PK/LDH NADH assays, four targets. AID 774. IC50, µM (series often up to 10 µM), for the others: at the highest dose inhibition;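 active = single-dose screening hits from any of four coupled enzyme assays that gave an IC50 when retested across doses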;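 note: the DPM-DC format reads NADH fluorescence rather than 340 nm absorbance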
MK inhibit – S. pneumoniae mevalonate kinase inhibition. purified MK, PK/LDH-coupled NADH absorbance 340 nm. inhibition, % at 10 µM. actives 0.48% (n = 65,000);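 active = ranked among the strongest by inhibition in the single 10 µM screen, a fixed top-ranked set picked for dose follow-up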
Fluor 339 460 – intrinsic fluorescence of library compounds, ex339/em460 – biochemical, MLSMR library, data from DPM-DC assay, artefact control, profiling panel. fluorescence fold increase at 10 µM. actives 5.5% (n = 65,000). compound autofluorescence, ex339/em460 nm, NADH buffer; hits give high values; 1 = no-compound wells, NADH background;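 active = at 10 µM, mean starting fluorescence two-fold or more over control wells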;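 note: signal is the first read of a kinetic run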
DPM-DC inhibit – blocks S. pneumoniae diphosphomevalonate decarboxylase; actives 0.49% (n = 65,000); purified DPM-DC, PK/LDH coupled NADH fluorescence; calls only at 10 µM;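 active = the 320 compounds with the highest percent inhibition in the single-dose primary screen, excluding strongly autofluorescent ones, cut at about 32% in these data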;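 note: kinetic rate of NADH fluorescence loss reporting ADP formed by the decarboxylase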
Spn PMK inh – inhibitors of Streptococcus pneumoniae phosphomevalonate kinase | purified PMK, PK/LDH-coupled NADH absorbance 340 nm | actives 0.49% (n = 65,000) | inhibition, % at 10 µM;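 active = top-ranked compounds by inhibition in the single 10 µM screen, taking a fixed number of the strongest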;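 note: 0% = full reaction with DMSO carrier and 100% = background rate without enzyme reaction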
Abs 340nm – compounds absorbing at 340 nm | AID 708 | compound absorbance at 340 nm, fold over control | fold change at 10 µM | 65,000 tested, under 10 active;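 active = at 10 µM dose, initial 340 nm absorbance at least 2 fold that of control wells; inactive = change under 2 fold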;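 note: initial absorbance extrapolated from kinetic A340 decline of NADH oxidation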
Starred values were filed as active, the others as inactive; [ ] = another dose, or the depositor's remark.

Results for COc1ccc(-c2ccc(-c3noc(C)n3)c(OC)n2)cc1 ?
NADH coupling: 7%; MK inhibit: 5; Fluor 339 460: 3.8*; Spn PMK inh: 9; Abs 340nm: 1.2

Results for c1csc(Cn2c(-c3cccs3)nc3ccccc32)c1 ?
NADH coupling: 14%; MK inhibit: 13; Fluor 339 460: 2.8*; DPM-DC inhibit: inactive; Spn PMK inh: 3; Abs 340nm: 1.1

Results for COc1ncnc2c1oc1nc(C(C)C)c3c(c12)CC(C)(C)OC3 ?
NADH coupling: 2%; MK inhibit: 2; Fluor 339 460: 1.1; DPM-DC inhibit: inactive; Spn PMK inh: 5; Abs 340nm: 1.1

Results for COc1cc2c(cc1OC)CN(Cc1cccs1)CC2 ?
NADH coupling: 22%; MK inhibit: 48*; Fluor 339 460: 1.2; DPM-DC inhibit: inactive; Spn PMK inh: 13; Abs 340nm: 1.1

Results for CCOC(=O)c1cc2c(=O)n3cccc(C)c3nc2n(CCOC)c1=NC(=O)c1ccncc1 ?
NADH coupling: 6%; MK inhibit: 4; Fluor 339 460: 2*; DPM-DC inhibit: inactive; Spn PMK inh: 11; Abs 340nm: 0.98

Results for N#Cc1c2c(c(N3CCN(c4ccccn4)CC3)n3c1nc1ccccc13)CCC2 ?
NADH coupling: 2%; MK inhibit: 5; Fluor 339 460: 1.2; DPM-DC inhibit: inactive; Spn PMK inh: 0; Abs 340nm: 1

How did COc1ccc(CNC(=O)C2COc3ccccc3O2)c(OC)c1 (centres undefined) do in these assays?
NADH coupling: 6%; MK inhibit: 6; Fluor 339 460: 1.1; DPM-DC inhibit: inactive; Spn PMK inh: 11; Abs 340nm: 0.99

What do the screens show for `CCOC(=O)C(C(C)=O)c1c(Br)c(O)c(O)c2c(C(=O)c3ccc(C)cc3)coc12` (centres undefined)?
NADH coupling: 0%; MK inhibit: 0; Fluor 339 460: 1.1; DPM-DC inhibit: inactive; Spn PMK inh: 1; Abs 340nm: 1.1

Results for CN(C)c1ccc(-c2nnc(-c3ccc(S(=O)(=O)C(F)F)cc3)o2)cc1 ?
NADH coupling: 7%; MK inhibit: 8; Fluor 339 460: 1.4; DPM-DC inhibit: inactive; Spn PMK inh: 10; Abs 340nm: 1.1

How did CN(C)C(=O)COc1ccc2ccc(=O)oc2c1 do in these assays?
NADH coupling: 6%; MK inhibit: 7; Fluor 339 460: 2.2*; Spn PMK inh: 4; Abs 340nm: 1.1

How did CC(=O)c1cc2c(cc1NC(=O)c1cc(C)nn1-c1ccccc1)OCO2 do in these assays?
NADH coupling: 3%; MK inhibit: 3; Fluor 339 460: 2.2*; Spn PMK inh: 3; Abs 340nm: 1.1

Results for COc1ccc(Cl)cc1NC(=O)C1CSC(c2ccncc2)=N1 (centres undefined) ?
NADH coupling: 10%; MK inhibit: 11; Fluor 339 460: 1; DPM-DC inhibit: inactive; Spn PMK inh: 14; Abs 340nm: 1.1

How did CCOc1ccc(-c2nc(-c3ccccc3)no2)cc1OCC do in these assays?
NADH coupling: 3%; MK inhibit: 4; Fluor 339 460: 1.1; DPM-DC inhibit: inactive; Spn PMK inh: 5; Abs 340nm: 1

What do the screens show for `C(=N\c1nc2ccccc2n1Cc1ccccc1)/c1cccs1`?
NADH coupling: 9%; MK inhibit: 11; Fluor 339 460: 1.1; DPM-DC inhibit: inactive; Spn PMK inh: 13; Abs 340nm: 1.1

Results for CC(C)(C)n1nnnc1CN(Cc1ccco1)Cc1cc2cc3c(cc2[nH]c1=O)OCO3 ?
NADH coupling: 3%; MK inhibit: 7; Fluor 339 460: 2.5*; Spn PMK inh: 12; Abs 340nm: 1

How did Cc1c(NC(=O)CN2c3cccc4cccc(c34)S2(=O)=O)c(=O)n(-c2ccccc2)n1C do in these assays?
NADH coupling: 2%; MK inhibit: 5; Fluor 339 460: 2.5*; DPM-DC inhibit: active[may fluoresce]; Spn PMK inh: 9; Abs 340nm: 1

How did CCCCC(=O)NC1=NC(=O)C(C)(C)S1 do in these assays?
NADH coupling: 3%; MK inhibit: 0; Fluor 339 460: 1.2; DPM-DC inhibit: inactive; Spn PMK inh: 8; Abs 340nm: 1.1

What do the screens show for `CN(CCC(=O)Nc1ccc2c(c1)OCO2)Cc1ccccc1`?
NADH coupling: 19%; MK inhibit: 45*; Fluor 339 460: 1.2; DPM-DC inhibit: inactive; Spn PMK inh: 13; Abs 340nm: 0.98

What do the screens show for `CN1CCN(c2c(F)cc3c(=O)c(C(=O)O)cn4c3c2SCC4)CC1`?
NADH coupling: 2%; MK inhibit: 3; Fluor 339 460: 3.8*; Spn PMK inh: 1; Abs 340nm: 1.1

How did O=C(Nc1ccc2nsnc2c1)c1cccs1 do in these assays?
NADH coupling: 4%; MK inhibit: 8; Fluor 339 460: 1.3; DPM-DC inhibit: inactive; Spn PMK inh: 2; Abs 340nm: 1

How did CC(=NCCN1CCNCC1)C1=C(O)CC(C)(C)CC1=O do in these assays?
NADH coupling: 1%; MK inhibit: 0; Fluor 339 460: 1.1; DPM-DC inhibit: inactive; Spn PMK inh: 0; Abs 340nm: 1

What do the screens show for `O=C(NC1(C(F)(F)F)NC(=O)N(CC2CCCCC2)C1=O)c1ccco1` (centres undefined)?
NADH coupling: 7%; MK inhibit: 10; Fluor 339 460: 1.1; DPM-DC inhibit: inactive; Spn PMK inh: 10; Abs 340nm: 1

How did Cc1ccc(S(=O)(=O)Cn2nnnc2CN2CCCC3(CCCCC3)C2)cc1 do in these assays?
NADH coupling: 3%; MK inhibit: 0; Fluor 339 460: 1.1; DPM-DC inhibit: inactive; Spn PMK inh: 10; Abs 340nm: 1

Results for O=C(CCN1CCc2ccccc2C1)Nc1ccccc1F ?
NADH coupling: 4%; MK inhibit: 11; Fluor 339 460: 1.1; DPM-DC inhibit: inactive; Spn PMK inh: 2; Abs 340nm: 1

Results for Cc1ccc(CN2C(=O)CCC2C(=O)NC(C)C)cc1 (centres undefined) ?
NADH coupling: 7%; MK inhibit: 7; Fluor 339 460: 1.1; DPM-DC inhibit: inactive; Spn PMK inh: 13; Abs 340nm: 1

How did CC1(C)Cc2nc3oc4c(NCc5ccccc5)ncnc4c3cc2CO1 do in these assays?
NADH coupling: 7%; MK inhibit: 8; Fluor 339 460: 3.8*; Spn PMK inh: 5; Abs 340nm: 1

How did Cc1nn(CCc2nn[nH]n2)c2nc(C(F)(F)F)cc(C(F)(F)F)c12 do in these assays?
NADH coupling: 6%; MK inhibit: 4; Fluor 339 460: 5*; Spn PMK inh: 8; Abs 340nm: 1

How did Cc1cc(N2CCN(c3ccccc3F)CC2)nc2cc(O)ccc12 do in these assays?
NADH coupling: 5%; MK inhibit: 7; Fluor 339 460: 3.1*; DPM-DC inhibit: inactive; Spn PMK inh: 7; Abs 340nm: 1.1

Results for O=c1c(O)c(-c2ccc3c(c2)OCO3)oc2ccccc12 ?
NADH coupling: 14%; MK inhibit: 1; Fluor 339 460: 3*; DPM-DC inhibit: inactive; Spn PMK inh: 13; Abs 340nm: 1.1
